From PubChem BioAssay (EPA / NIEHS)
Several values for one entry are separate records, joined by “and”; a condition that tells them apart may be missing. Equal entries are not always repeated. Results filed as inconclusive are left out. Activity calls are given as the source filed them. The calls were made as follows, unless noted: active = hit-call score of the fitted dose curve at least 0.9, where 1 is the maximum; inactive = score below 0.9.

What was measured:
[1] = CCTE_Harrill_HTTr_Viability_MCF7: CCTE's 6-hour Cell Viability Assessment for the High-Throughput Transcriptomics (HTTr) Platform, in MCF-7 cells cultured in DMEM + 10% fetal bovine serum, Harrill Lab (AID 2284010)
Outline: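 Propidium iodide exclusion, imaged by high-content analysis, gauged viability after a six-hour exposure across eight concentrations. Cells were MCF-7 grown in DMEM with 10% fetal bovine serum; fits run in both directions against DMSO.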

[2] = CCTE_Harrill_HTTr_Apoptosis_MCF7: CCTE's 6-hour Apoptosis Assessment for the High-Throughput Transcriptomics (HTTr) Platform, in MCF-7 cells cultured in DMEM + 10% fetal bovine serum, Harrill Lab (AID 2284011)
Outline: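 Read-out: CellEvent Caspase 3/7 Green signal by high content imaging, gain-of-signal indicating apoptosis. MCF-7 cells, DMEM + 10% FBS, eight-point dilution series, 6 h exposure. Curves fitted bidirectionally relative to DMSO negative control.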

[3] = CCTE_Mundy_HCI_Cortical_NOG_NeuriteCount: CCTE's Neurite Outgrowth Assay in rat cortical cells for Neurite Count, Mundy Lab (AID 2284212);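 also: cells fixed about two days after chemical exposure began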
Outline: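 Rat cortical primary cells; compound added 2 h post-plating, 1/10 dilution of working solution. Anti-betaIII-tubulin/AF488 ICC; ArrayScan neurite count vs DMSO.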

[4] = CCTE_Mundy_HCI_Cortical_NOG_NeuriteLength: CCTE's Neurite Outgrowth Assay in rat cortical cells for Neurite Length, Mundy Lab (AID 2284213)
Outline: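 First, rat primary cortical cells were plated and, 2 h later, given test chemical as a 1/10 dilution. Finally, βIII-tubulin immunostaining enabled automated imaging of neurite length.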

[5] = CCTE_Mundy_HCI_hN2_NOG_NeuriteCount: CCTE's Neurite Outgrowth Assay in human hN2 cells for Neurite Count, Mundy Lab (AID 2284219; active = hit-call score of the fitted dose curve at least 0.9, where 1 is the maximum)
Outline: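 In this morphology assay, hNP1-derived neurons received test chemical 2 h post-plating and were fixed two days later in warm paraformaldehyde/sucrose containing Hoechst 33342. Neurites, labelled by rabbit anti-βIII-tubulin (1:800) and Alexa Fluor-488 (1:500), were counted automatically.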

[6] = CCTE_Mundy_HCI_hN2_NOG_NeuriteLength: CCTE's Neurite Outgrowth Assay in human hN2 cells for Neurite Length, Mundy Lab (AID 2284220; active = hit-call score of the fitted dose curve at least 0.9, where 1 is the maximum)
Outline: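 Read-out is neurite length from high-content imaging of βIII-tubulin/Alexa Fluor-488-labelled neurons, referenced to DMSO controls.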

[7] = CCTE_Mundy_HCI_hN2_NOG_NeuronCount: CCTE's Neurite Outgrowth Assay in human hN2 cells for Neuron Count, Mundy Lab (AID 2284221; active = hit-call score of the fitted dose curve at least 0.9, where 1 is the maximum)
Outline: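 Read-out is the number of betaIII-tubulin-positive neurons imaged by automated high-content analysis, with DMSO as negative control.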

[8] = CCTE_Mundy_HCI_Cortical_NOG_NeuronCount: CCTE's Neurite Outgrowth Assay in rat cortical cells for Neuron Count, Mundy Lab (AID 2284236; active = hit-call score of the fitted dose curve at least 0.9, where 1 is the maximum;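 also: neurons counted by imaging betaIII-tubulin and Hoechst stained cortical cells; cells exposed to compound for about 48 hours before fixation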)
Outline: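 Read-out: neuron number by high-content imaging of betaIII-tubulin (Alexa Fluor-488) and Hoechst-labelled rat primary cortical cells.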

[9] = CCTE_Mundy_HCI_Cortical_NOG_BPCount: CCTE's Neurite Outgrowth Assay in rat cortical cells for Branch Point Count, Mundy Lab (AID 2284237)
Outline: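 Measured 50.33 h after dosing, this morphology endpoint uses rat primary cortical cultures labelled for betaIII-tubulin. Branch points are quantified by high-content imaging, with DMSO as negative control and baseline.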

DIO2 (gene 1734) = assay: CCTE_GLTED_hDIO2: CCTE's human Deiodinase 2 (DIO2) Inhibition Assay, Great Lakes Toxicology and Ecology Division (GLTED) Lab (AID 2284050; active = hit-call score of the fitted dose curve at least 0.9, where 1 is the maximum)
Outline: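 Iodide released by human deiodinase 2 over 3 h with test chemical, measured spectrophotometrically via Sandell-Kolthoff cerium/arsenic reaction. Run n=3; inhibition referenced to DMSO.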

DIO3 (gene 1735) = assay: CCTE_GLTED_hDIO3: CCTE's human Deiodinase 3 (DIO3) Inhibition Assay, Great Lakes Toxicology and Ecology Division (GLTED) Lab (AID 2284055; active = hit-call score of the fitted dose curve at least 0.9, where 1 is the maximum;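 also: potency is for inhibition seen as loss of released iodide signal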)
Outline: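 Inhibition is read as reduced iodide release, measured spectrophotometrically by the Sandell-Kolthoff cerium/arsenic reaction. Adenovirus-expressed human DIO3 enzyme is exposed to chemical for 3 h, n=3 plates. Iodinated chemicals, nitrite, iron or thiocyanate may interfere.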

[10] = system: Brachyury (BRA) Protein Expression, Deisenroth Lab, TBXT (gene 6862); assay: CCTE_Deisenroth_DEVTOX-GLR_legacy_Bra: (Legacy) CCTE's DevTox GLR-Endo Assay Evaluation of Brachyury (BRA) Protein Expression, Deisenroth Lab (AID 2284329)
Outline: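 Readout: percent Bra+ cells by high-content fluorescence imaging, Bra+ meaning mean intensity 5x BMAD over pluripotent control median. RUES2-GLR cells dosed twice over 48 h differentiation; DMSO-control median subtracted before concentration-response fitting.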

[11] = CCTE_Deisenroth_DEVTOX-GLR_legacy_CellCount: (Legacy) Viability Assessment in CCTE's DevTox GLR-Endo Assay, Deisenroth Lab (AID 2284331); settings: actives raise or lower the signal
Outline: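 RUES2-GLR human pluripotent cells were seeded 24 h, then differentiated 48 h with two compound doses at 24 h intervals (10-point, 1 nM - 200 uM). Fixed nuclei were imaged and counted; bidirectional fitting versus 0.2% DMSO.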

[12] = system: SRY-box transcription factor 17 (SOX17) Protein Expression, Deisenroth Lab, SOX17 (gene 64321); assay: CCTE_Deisenroth_DEVTOX-GLR_legacy_Sox17: (Legacy) CCTE's DevTox GLR-Endo Assay Evaluation of SRY-box transcription factor 17 (SOX17) Protein Expression, Deisenroth Lab (AID 2284341); settings: actives raise or lower the signal
Outline: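 Percent SOX17-positive cells, scored by high-content imaging as mean intensity exceeding pluripotent-control median by 5x BMAD, divided by cell count. Human RUES2-GLR endoderm differentiation, 48 h, two exposures 24 h apart, 1 nM–200 uM; DMSO-referenced bidirectional fitting.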

[13] = system: SRY-box transcription factor 2 (SOX2) Protein Expression, Deisenroth Lab, SOX2 (gene 6657); assay: CCTE_Deisenroth_DEVTOX-GLR_legacy_Sox2: (Legacy) CCTE's DevTox GLR-Endo Assay Evaluation of SRY-box transcription factor 2 (SOX2) Protein Expression, Deisenroth Lab (AID 2284346)
Outline: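 Read-out: fraction of Sox2+ cells by high-content fluorescence imaging of fixed RUES2-GLR cells after 48 h differentiation with two 24 h-spaced exposures. Positivity cutoff 5x BMAD above endoderm control median; 0.2% DMSO median subtracted.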

[14] = system: SRY-box transcription factor 2 (SOX2) Protein Expression, Deisenroth Lab, SOX2 (gene 6657); assay: CCTE_Deisenroth_DEVTOX-GLR_Endo_SOX2: CCTE's DevTox GLR-Endo Assay Evaluation of SRY-box transcription factor 2 (SOX2) Protein Expression, Deisenroth Lab (AID 2284412; active = hit-call score of the fitted dose curve at least 0.9, where 1 is the maximum)
Outline: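 Endpoint is percent SOX2-positive cells (SOX2+ count/total cells) minus 0.2% DMSO control, from high-content imaging of fixed, nuclear-stained RUES2-GLR cells. Dosing twice at 24 h intervals over 48 h differentiation, 1 nM–200 uM in 10 points.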

[15] = system: SRY-box transcription factor 17 (SOX17) Protein Expression, Deisenroth Lab, SOX17 (gene 64321); assay: CCTE_Deisenroth_DEVTOX-GLR_Endo_SOX17: CCTE's DevTox GLR-Endo Assay Evaluation of SRY-box transcription factor 17 (SOX17) Protein Expression, Deisenroth Lab (AID 2284413)
Outline: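 Human RUES2-GLR cells carrying an inducible fluorescent reporter are differentiated in defined media for 48 h and dosed twice, 24 h apart. After fixation and nuclear staining, imaging yields SOX17+ cell percentage relative to 0.2% DMSO-treated differentiated cells.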

[16] = system: Brachyury (BRA) Protein Expression, TBXT (gene 6862); assay: CCTE_Deisenroth_DEVTOX-GLR_Endo_BRA: CCTE's DevTox GLR-Endo Assay Evaluation of Brachyury (BRA) Protein Expression, Deisenroth Lab (AID 2284417)
Outline: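 Endpoint is the fraction of BRA reporter-positive cells over total nuclei, corrected by subtracting the 0.2% DMSO value. Chemicals (1 nM - 200 uM, 10 points) were dosed twice during 48 h differentiation of RUES2-GLR cells, read by imaging.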

[17] = CCTE_Deisenroth_DEVTOX-GLR_Endo_CellCount: Viability Assessment in CCTE's DevTox GLR-Endo Assay, Deisenroth Lab (AID 2284420)
Outline: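 Nuclei counted by fluorescence microscopy as a surrogate for cell number, expressed as percent change relative to 0.2% DMSO control. Human RUES2-GLR cells, 48 h differentiation, dosed twice; 1 nM - 200 uM series.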

[18] = system: SRY-box transcription factor 17 (SOX17) Protein Expression, Deisenroth Lab, SOX17 (gene 64321); assay: CCTE_Deisenroth_DEVTOX-GLR_Pluri_SOX17: CCTE's DevTox GLR-Pluri Assay Evaluation of SRY-box transcription factor 17 (SOX17) Protein Expression, Deisenroth Lab (AID 2284427; active = hit-call score of the fitted dose curve at least 0.9, where 1 is the maximum)
Outline: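 Readout: percent SOX17+ cells (SOX17+ count/cell count) by high-content imaging of an inducible fluorescent reporter, corrected for 0.2% DMSO solvent control. RUES2-GLR cells, 48 h differentiation, dosed twice at 24 h intervals, 1 nM - 200 uM.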

[19] = system: SRY-box transcription factor 2 (SOX2) Protein Expression, Deisenroth Lab, SOX2 (gene 6657); assay: CCTE_Deisenroth_DEVTOX-GLR_Pluri_SOX2: CCTE's DevTox GLR-Pluri Assay Evaluation of SRY-box transcription factor 2 (SOX2) Protein Expression, Deisenroth Lab (AID 2284428)
Outline: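 RUES2-GLR (human pluripotent), 48 h post-dosing, 2 exposures q24h, 1 nM–200 uM 10-pt. Fixed, nuclear dye, high-content imaging 5 fields/well. Endpoint: % SOX2+ cells (SOX2+/total count) vs 0.2% DMSO; n≥4.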

[20] = system: Brachyury (BRA) Protein Expression, Deisenroth Lab, TBXT (gene 6862); assay: CCTE_Deisenroth_DEVTOX-GLR_Pluri_BRA: CCTE's DevTox GLR-Pluri Assay Evaluation of Brachyury (BRA) Protein Expression, Deisenroth Lab (AID 2284429; active = hit-call score of the fitted dose curve at least 0.9, where 1 is the maximum)
Outline: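 RUES2-GLR reporter line; 48 h mesoderm differentiation; two exposures, 24 h apart; 1 nM - 200 uM, 10 points; nuclear stain, high-content imaging, 5 fields/well; endpoint = %BRA+ cells of total count minus 0.2% DMSO; n=4.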

[21] = CCTE_Deisenroth_DEVTOX-GLR_Pluri_CellCount: Viability Assessment in CCTE's DevTox GLR-Pluri Assay Evaluation of Total Cell Counts, Deisenroth Lab (AID 2284430)
Outline: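 Cytotoxicity readout: fluorescent nuclei counts by high-content imaging, expressed as percent change relative to 0.2% DMSO. Human RUES2-GLR pluripotent line differentiated 48 h, dosed twice at 24-h intervals across 1 nM - 200 uM (10 points).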

With `CN1[C@@H]2CC[C@H]1CC(OC(=O)C(CO)c1ccccc1)C2` (stereo not given in full) as the compound, how does the outcome [1] read?
Its outcome is “inactive”.

What about the outcome [2] of the same compound?
The outcome was “inactive”.

Which results are given for `CC(CC(C)(C)C)CC(C)(C)C`?
outcome [1]: inactive; outcome [2]: inactive

For `NCCNCCNCCNCCN`, which outcome [1] is on record?
Its outcome is “inactive”.

What about the outcome [2] of the same compound?
Its outcome is “inactive”.

For `CCOC(=O)[C@@H](C)Oc1ccc(Oc2cnc3cc(Cl)ccc3n2)cc1`, which outcome [1] is on record?
Its outcome is “inactive”.

And the outcome [2]?
Its outcome is “inactive”.

For `CCOc1ccc2ccccc2c1`, which outcome [1] is on record?
The outcome was “inactive”.

And the outcome [2]?
Its outcome is “inactive”.

For `CC1=CC(=O)C(C(C)C)CC1` (stereo not given), which outcome [1] is on record?
The outcome was “inactive”.

And the outcome [2]?
The outcome was “inactive”.

With `CCCCN1C(=O)c2ccccc2C1=O` as the compound, how does the outcome [1] read?
Its outcome is “inactive”.

What about the outcome [2] of the same compound?
Its outcome is “inactive”.

What does the source list for `[Li+]`?
outcome [3]: inactive; outcome [4]: inactive; outcome [5]: inactive; AC50 [6]: 300 nM (active); AC50 [7]: 304 nM (active); outcome [8]: inactive; outcome [9]: inactive

For `COc1cc(O)c(CC=C(C)C)c(O)c1C(=O)/C=C/c1ccc(O)cc1`, which AC50 (DIO2 (gene 1734)) is on record?
Its AC50 is 215 nM (active) and 797 nM (active).

What about the AC50 (DIO3 (gene 1735)) of the same compound?
The AC50 was 150 nM (active) and 222 nM (active).

For `c1cc(-c2cnn3cc(-c4ccc(OCCN5CCCCC5)cc4)cnc23)ccn1`, which AC50 [10] is on record?
Its AC50 is 20 µM (active).

And the AC50 [11]?
The AC50 was 20 µM (active).

What about the AC50 [12] of the same compound?
Its AC50 is 24.6 µM (active).

And the AC50 [13]?
Its AC50 is 5.11 µM (active).

What about the AC50 [14] of the same compound?
The AC50 was 30.1 µM (active).

And the AC50 [15]?
The AC50 was 24.1 µM (active).

What about the AC50 [16] of the same compound?
Its AC50 is 1.44 µM (active).

What about the AC50 [17] of the same compound?
Its AC50 is 20 µM (active).

What about the outcome [18] of the same compound?
Its outcome is “inactive”.

What about the AC50 [19] of the same compound?
The AC50 was 3.94 µM (active).

And the AC50 [20]?
Its AC50 is 3.02 µM (active).

And the AC50 [21]?
The AC50 was 3.39 µM (active).
